Source: PubChem BioAssay (NCI)
The panel holds about 83,000 compounds, 20% with a hit somewhere; the sample as a whole holds those more often.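 Single-concentration screen, 48 h exposure, 96-well plates. Endpoint: percent growth. Below 10 = active.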 Values without a mark were called inactive. Calls of active or inactive are those of the source.

How the values were obtained:
Experiment in all cases: NCI-60 one-dose screen, 48 h (100 = growth as untreated, 0 = no growth, -100 = all killed)
Details in all cases: 10 µM unless noted
DU-145 prostate = system: DU-145 prostate
K-562 leukemia = system: K-562 leukemia
MALME-3M melanoma = system: MALME-3M melanoma
MDA-MB-231 breast = system: MDA-MB-231 breast
RXF 393 renal = system: RXF 393 renal
SF-268 CNS = system: SF-268 CNS
SF-295 CNS = system: SF-295 CNS
SF-539 CNS = system: SF-539 CNS
UACC-257 melanoma = system: UACC-257 melanoma
M14 melanoma = system: M14 melanoma
HCT-15 colon = system: HCT-15 colon
HT29 colon = system: HT29 colon
SNB-75 CNS = system: SNB-75 CNS
SNB-19 CNS = system: SNB-19 CNS
U251 CNS = system: U251 CNS
PC-3 prostate = system: PC-3 prostate
SK-MEL-5 melanoma = system: SK-MEL-5 melanoma
UACC-62 melanoma = system: UACC-62 melanoma
LOX IMVI melanoma = system: LOX IMVI melanoma
SK-MEL-28 melanoma = system: SK-MEL-28 melanoma

| Structure (SMILES) | growth (DU-145 prostate) | growth (K-562 leukemia) | growth (MALME-3M melanoma) | growth (MDA-MB-231 breast) [%] | growth (RXF 393 renal) | growth (SF-268 CNS) | growth (SF-295 CNS) | growth (SF-539 CNS) | growth (UACC-257 melanoma) | growth (M14 melanoma) | growth (HCT-15 colon) | growth (HT29 colon) | growth (SNB-75 CNS) | growth (SNB-19 CNS) [%] | growth (U251 CNS) | growth (PC-3 prostate) | growth (SK-MEL-5 melanoma) | growth (UACC-62 melanoma) | growth (LOX IMVI melanoma) | growth (SK-MEL-28 melanoma) |
| --- | --- | --- | --- | --- | --- | --- | --- | --- | --- | --- | --- | --- | --- | --- | --- | --- | --- | --- | --- | --- |
| Cc1nc2c(-c3cnc(N)nc3)nc(N3CCOCC3)nc2n1C(C)C | 13.4% | 12.6% | -19.2% (active) | 23.9 | -29.6% (active) | 9.06% (active) | -36.1% (active) | -42.2% (active) | -23% (active) | 4.2% (active) | 10.7% | 3.37% (active) | -38.8% (active) | 10.6 | 4.62% (active) | 14.4% | -21.2% (active) | -39.9% (active) | -1.69% (active) | -10.1% (active) |
| CC(=O)c1cc(C(=O)c2ccc3c(c2)Sc2ccccc2N3)c2c(C)cccn12 | 13.9% | 7.8% (active) | 62.3% | 19.7 | -7.81% (active) | 28.4% | 4.09% (active) | -28.4% (active) | 77% | 16.9% | 15.8% | 12% | 24.3% | 33.8 | 13.6% | 26.8% | 8.21% (active) | 26.3% | 14.1% | 62.5% |
| NC(N)=N/N=C/c1ccccc1 | 105% | 96.1% | 102% | 92.9 | 101% | 103% | 88.3% | 98% | 93.9% | 103% | 93.1% | 99.8% | 88.6% | 92.5 | 97.5% | 94.1% | 102% | 101% | 100% | 100% |
| CC(=O)OC1Oc2ccccc2-c2oc3nc(=N)n(C)c-3cc21 (stereo not given) | 191% | 94.9% | 119% | 112 | 144% | 251% | 125% | 102% | 113% | 98.7% | 104% | 109% | 112% | 106 | 113% | 97.4% | 108% | 106% | 103% | 122% |
| N#Cc1c(NN)n(C2OC(CO)C(O)C2O)c2ncnc(N)c12 (stereo not given) | -0.273% (active) | -46.1% (active) | -9.07% (active) | 15.2 | -53.1% (active) | 15.1% | 56.9% | -5.9% (active) | -26.3% (active) | -18.3% (active) | 3.17% (active) | 4.15% (active) | 35.2% | 54.7 | 34.5% | 6.48% (active) | -67.5% (active) | -39.3% (active) | -4.81% (active) | -15.1% (active) |
| CCCc1n(Cc2ccc3ccccc3n2)cc[n+]1Cc1ccc2ccccc2n1 | 51.2% | 12.8% | 12.5% | 17.8 | 48.7% | 27.8% | 59.9% | 31.2% | -11.5% (active) | 37.2% | 95.7% | 16.8% | 19.5% | 19.1 | 20.6% | 24.8% | -49% (active) | 1.66% (active) | 18% | 19.3% |
| CCCCn1c(C)nc2cc(Nc3nc(Cl)nc4nc[nH]c34)ccc21 | 89.6% | 90.3% | 79.8% | 75 | 81.9% | 92.4% | 74.5% | 76.3% | 100% | 86.8% | 90.7% | 83.6% | 78.4% | 87.4 | 77.2% | 59.7% | 73.6% | 73% | 90.4% | 99.4% |
| Nc1nc(N)c2c(n1)NC(c1sc(Cl)nc1Cl)CC(c1ccc3c(c1)OCO3)=N2 (stereo not given) | 35.3% | 16.9% | 28.8% | 48.8 | -1.6% (active) | 38.8% | 18.5% | -14.9% (active) | 39.2% | 18.1% | 23.9% | 5.28% (active) | -1.52% (active) | 36.8 | 10.4% | 48.8% | 11% | 40.1% | 40.3% | 57% |
| Nc1nc2c(c3ncccc13)C(c1ccccc1)Cc1ncccc1-2 (stereo not given) | 103% | 27.1% | 76.1% | 65.9 | 99.3% | 86.4% | 67.4% | 78.1% | 93.1% | 44.8% | 46.1% | 56.9% | 71.2% | 91.8 | 72.2% | 73.9% | 53.1% | 59.4% | 70.9% | 83.5% |
| O=[N+]([O-])c1cc(F)c2cccnc2c1O | 121% | 109% | 103% | 99.5 | 148% | 106% | 110% | 91% | 115% | 88.5% | 92.1% | 111% | 86% | 93 | 91.9% | 96.6% | 90.2% | 92.9% | 84.7% | 135% |
| Cc1cc(C)c2c(NC(=O)Nc3ccc(Cl)c(Cl)c3)n[nH]c2n1 | 105% | 91% | 90.4% | 104 | 105% | 103% | 93.4% | 112% | 110% | 109% | 100% | 96.9% | 88.7% | 101 | 102% | 103% | 103% | 103% | 99.8% | 104% |
| Cc1nc2ccc(Nc3nc(NCCN4CCOCC4)nc(Nc4ccc(F)cc4)n3)cc2n1Cc1ccccc1 | 59.2% | 3.04% (active) | -41.7% (active) | 33.3 | 12% | 62.1% | -36.8% (active) | 29.8% | -65.3% (active) | -38.8% (active) | -0.585% (active) | -33.6% (active) | 50.6% | 78.7 | 28.7% | 71.5% | 14.2% | -24.8% (active) | 5.7% (active) | -67.2% (active) |
| CC(C)NCCCCCNc1cc(O)cc2cccnc12 | 93.2% | 67.6% | 23.8% | 26.6 | 74.7% | 89.2% | 77.4% | 71.5% | 111% | 88.2% | 94.6% | 54.2% | 56.4% | 107 | 101% | 92.4% | 88.2% | 94.5% | 72.2% | 91.6% |
| Cc1ccc(NC(=O)c2[nH]c(SCCN(C)C)nc2-c2ccc(F)cc2)cc1Nc1ccc2ncn(C)c(=O)c2c1 | 80.1% | 40.2% | -12.8% (active) | 40.6 | 71.5% | 71.1% | 82.9% | 65% | 22% | 2.94% (active) | 65.4% | 21.4% | 66% | 92.4 | 66.6% | 88.5% | 30.8% | 12.5% | 28% | 16.5% |
| CCOC(=O)C1=C(C)NC(SCc2nnc(-c3ccc(Cl)cc3)o2)=NC1c1ccc(Br)cc1 (stereo not given) | 84.3% | 60.7% | 83.1% | 59.8 | 75% | 86.6% | 73.6% | 88.7% | 73% | 74% | 65.1% | 78.7% | 67.7% | 72 | 65.7% | 48.8% | 51.4% | 55.3% | 75% | 81.3% |
| COc1cc(Nc2ccnc3ccc(Br)cc23)cc(OC)c1OC | 59.1% | 10.2% | 46.7% | 38 | 2.9% (active) | 47.6% | 25.6% | 12.7% | 38.2% | 14.3% | 30.6% | 14.2% | -4.34% (active) | 32.9 | 18.6% | 26.7% | 8.82% (active) | 30.4% | 32% | 58.3% |
